Measured values taken from PubChem BioAssay AID504710 (Sanford-Burnham Center for Chemical Genomics, 2011).
Where “and” joins values, the source holds several entries; their conditions need not be identical. Equal entries are not always repeated. A number with no mark means an inactive call. Calls of active or inactive are those of the source.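 Rule for the calls: active = inhibition reaching about 16% in any single replicate (limit read from the data); inactive = the rest.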

Molecular target: Hexokinase HKDC1 (Homo sapiens) (UniProt Q2TB90)
Sequence (Q2TB90 whole entry, looked up): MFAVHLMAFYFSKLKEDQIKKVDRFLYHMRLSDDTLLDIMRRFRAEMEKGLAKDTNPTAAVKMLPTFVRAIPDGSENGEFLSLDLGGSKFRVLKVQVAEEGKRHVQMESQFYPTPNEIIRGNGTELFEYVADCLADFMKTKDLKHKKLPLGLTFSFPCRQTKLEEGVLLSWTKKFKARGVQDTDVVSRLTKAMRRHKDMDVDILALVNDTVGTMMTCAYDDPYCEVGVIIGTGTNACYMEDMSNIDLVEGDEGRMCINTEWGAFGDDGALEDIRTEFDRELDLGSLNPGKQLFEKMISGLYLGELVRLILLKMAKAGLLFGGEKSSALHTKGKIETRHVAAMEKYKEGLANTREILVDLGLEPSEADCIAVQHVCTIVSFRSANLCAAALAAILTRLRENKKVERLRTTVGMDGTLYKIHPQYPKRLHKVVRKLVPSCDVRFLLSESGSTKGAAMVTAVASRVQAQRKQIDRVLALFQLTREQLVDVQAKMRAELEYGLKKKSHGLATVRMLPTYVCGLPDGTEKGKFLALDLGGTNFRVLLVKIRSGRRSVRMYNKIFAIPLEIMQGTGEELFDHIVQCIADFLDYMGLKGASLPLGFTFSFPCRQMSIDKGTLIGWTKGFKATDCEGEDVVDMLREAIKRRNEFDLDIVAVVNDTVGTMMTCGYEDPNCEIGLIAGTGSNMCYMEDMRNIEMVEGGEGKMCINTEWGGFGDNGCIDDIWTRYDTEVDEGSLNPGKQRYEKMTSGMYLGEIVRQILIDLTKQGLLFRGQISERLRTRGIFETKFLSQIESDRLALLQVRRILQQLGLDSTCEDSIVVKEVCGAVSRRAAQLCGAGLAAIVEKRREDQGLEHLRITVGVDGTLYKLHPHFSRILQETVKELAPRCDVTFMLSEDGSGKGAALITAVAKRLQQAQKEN
Test: HKDC1 hexokinase inhibitors, confirmation, biochemical, single concentration (AID 504710)
Conditions: recombinant HKDC1, G6PDH/diaphorase/resazurin fluorescence; at 20 µM; stronger effect = higher value

Row | SMILES | inhibition
1 | CC(=NNC(=S)SCc1ccccc1)c1ccccn1 | -28.3%
2 | O=C1c2ccccc2-c2onc3ccc(Oc4ccccc4)c1c23 | 28.2% (active)
3 | COC(=O)c1ccc(NC(=O)CSc2n[nH]c(-c3ccncc3)n2)cc1 | 43% (active)
4 | Cc1ccc(S(=O)(=O)/N=C2\C=C(Nc3cccc(C(=O)O)c3)C(=O)c3ccccc32)cc1 | 79.9% (active)
5 | Cc1ccc(N=Nc2ccc(O)c3ncccc23)cc1C | -40.4%
6 | CC(=O)C1=C(c2cccc([N+](=O)[O-])c2)N(C(C)=O)n2c(C)nnc2S1 | -387%
7 | CCn1c2ccccc2c2nc3cc(S(=O)(=O)N4CCOCC4)ccc3nc21 | -47.4%
8 | CC(=O)n1cc(N(C(=O)CCl)c2ccc([N+](=O)[O-])cc2)c2ccccc21 | 40.9% (active)
9 | CCCCC[C@H](O)/C=C/[C@@H]1[C@@H](C/C=C\CCCC(=O)OC)[C@@H](O)C[C@H]1O | 61% (active)
10 | O=C1C(Cl)=C(N2CCCCC2)C(=O)C(Cl)=C1c1cnc(N2CCCCC2)s1 | 49.4% (active)
11 | Cc1cccc(C)c1Nc1nnc(SCc2cn3cccc(C)c3n2)s1 | 54.1% (active)
12 | CC(C)(C)c1ccc(-c2csc(NNC3=NCCCCC3)n2)cc1 | -39.4%
13 | CCC1=NN2C(=N)/C(=C\c3ccc(OCc4cc(=O)n5nc(CC)sc5n4)c(OC)c3)C(=O)N=C2S1 | 22.8% (active)
14 | COC1=CC(=O)c2c(ccc3ncnc(N)c23)C1=O | 87.6% (active)
15 | Cc1cc2cc(CCNC(=O)c3ccc(S(=O)(=O)N4CCCC4)cc3)c(=O)[nH]c2cc1C | 53.2% (active)
16 | COC(=O)c1ccccc1NC1=C/C(=N\S(=O)(=O)c2ccc(C(=O)O)cc2)c2ccccc2C1=O | 86% (active)
17 | O=C1C=C(NCc2ccccc2)c2ccccc2C1=O | 56% (active)
18 | O=C(Nc1ccc(N2CCCC2)cc1)c1cccc(-c2cc3ccccc3oc2=O)c1 | -24.8%
19 | NC(=NCCCCCCN=C(N)/N=C(\N)Nc1ccc(Cl)cc1)/N=C(\N)Nc1ccc(Cl)cc1 | 49.3% (active) and 46.4% (active)

Row | SMILES | inhibition
20 | Cn1c(SSc2ccc(-c3cccnc3)n2C)ccc1-c1cccnc1 | -248%
21 | COC(=O)c1ccc(NCc2cc(O)ccc2O)cc1 | 65.1% (active)
22 | O=C1C=C(N2CCCCC2)c2ccccc2C1=O | 86.1% (active)
23 | O=NNc1nc2ccccc2n1Cc1ccccc1 | -44.2%
24 | CC(NC1=CC(=O)c2cccnc2C1=O)C(O)c1ccccc1 (configuration not stated) | 43.3% (active)
25 | CCOc1ccc2c(c1)C(NC(C)=O)C(=O)N2CCN1CCOCC1 (configuration not stated) | 60.9% (active)
26 | O=S(=O)(c1ccc(NC(=S)NN=C(Cc2ccccc2)Cc2ccccc2)cc1)N1CCOCC1 | -43.9%
27 | Cc1cc(C)n2nc(SCc3nnc(SCc4ccccc4C)s3)nc2n1 | 69.2% (active)
28 | O=C(CSc1nnc(CCCN2C(=O)c3cccc4cccc(c34)C2=O)n1-c1ccccc1)N1CCCCC1 | 48.3% (active)
29 | O=C(O)c1ccc(NC2=C/C(=N/S(=O)(=O)c3ccccc3)c3ccccc3C2=O)cc1 | 76% (active)
30 | Cc1ccccc1N=C1NN=C(c2ccccc2F)CS1 | -40.3%
31 | Cc1cc(C)n2nc(SCc3nnc(SCc4ccccc4Cl)s3)nc2n1 | 43% (active)
32 | CC(=NNC(=S)N1CCCCC1)c1cccc(C)n1 | -39.6%
33 | O=C(NCCc1ccccc1)C(c1cccs1)N(C(=O)CCl)c1ccc(Cl)cc1 (configuration not stated) | 23% (active)
34 | CCN(CC)CCNc1cc(C)nc2c1C(=O)C(=O)C=C2N1CCCCC1 | 57.9% (active)
35 | CCOC(=O)Cn1c2ccc(F)cc2c2nc(C)sc21 | -36.6%
36 | C=CCn1c(SCC(=O)Nc2sc3c(c2C#N)CCC(C)C3)nc2cc(C(=O)O)ccc2c1=O (configuration not stated) | 32.7% (active)
37 | Cn1c2ccccc2c(=O)c2c(=O)n(-c3ccc(F)cc3)c(-c3cccs3)nc21 | 66% (active)
